The supplement of paper PMC10849652
The full data set covers some 7,900 targets. This sample favours those with a hit. About 0.6% of all pairs of compound and target were hits.

compound: c1cc(OCCN2CCCCC2)cc(-c2n[nH]c3ccc(-c4nnc[nH]4)cc23)c1; assay: log2 fold change, soluble protein after heating vs DMSO (PISA); higher = thermal stabilisation; K562 cells, 10 uM, 30 min; active = over 0.2 and 3.5 SD of the protein, either way, in both replicates (recomputed)
Outline: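 Thermal stability values are relative to control samples and come from duplicates. They are expressed as log2 fold changes. For measurement, K562 cells (2×10^6 cells/mL) received 10 μM compound for 30 min, and aliquots were heated for 3 min over 48°C-58°C, pooled, and extracted at 4°C in PBS with 0.5% NP-40. Soluble protein, the supernatant after 21,000xg for 90 min, was quantified by TMTpro 16plex LC-MS/MS with equalised channel sums.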

UniProt Q93009, sequence (Q93009 whole entry, looked up): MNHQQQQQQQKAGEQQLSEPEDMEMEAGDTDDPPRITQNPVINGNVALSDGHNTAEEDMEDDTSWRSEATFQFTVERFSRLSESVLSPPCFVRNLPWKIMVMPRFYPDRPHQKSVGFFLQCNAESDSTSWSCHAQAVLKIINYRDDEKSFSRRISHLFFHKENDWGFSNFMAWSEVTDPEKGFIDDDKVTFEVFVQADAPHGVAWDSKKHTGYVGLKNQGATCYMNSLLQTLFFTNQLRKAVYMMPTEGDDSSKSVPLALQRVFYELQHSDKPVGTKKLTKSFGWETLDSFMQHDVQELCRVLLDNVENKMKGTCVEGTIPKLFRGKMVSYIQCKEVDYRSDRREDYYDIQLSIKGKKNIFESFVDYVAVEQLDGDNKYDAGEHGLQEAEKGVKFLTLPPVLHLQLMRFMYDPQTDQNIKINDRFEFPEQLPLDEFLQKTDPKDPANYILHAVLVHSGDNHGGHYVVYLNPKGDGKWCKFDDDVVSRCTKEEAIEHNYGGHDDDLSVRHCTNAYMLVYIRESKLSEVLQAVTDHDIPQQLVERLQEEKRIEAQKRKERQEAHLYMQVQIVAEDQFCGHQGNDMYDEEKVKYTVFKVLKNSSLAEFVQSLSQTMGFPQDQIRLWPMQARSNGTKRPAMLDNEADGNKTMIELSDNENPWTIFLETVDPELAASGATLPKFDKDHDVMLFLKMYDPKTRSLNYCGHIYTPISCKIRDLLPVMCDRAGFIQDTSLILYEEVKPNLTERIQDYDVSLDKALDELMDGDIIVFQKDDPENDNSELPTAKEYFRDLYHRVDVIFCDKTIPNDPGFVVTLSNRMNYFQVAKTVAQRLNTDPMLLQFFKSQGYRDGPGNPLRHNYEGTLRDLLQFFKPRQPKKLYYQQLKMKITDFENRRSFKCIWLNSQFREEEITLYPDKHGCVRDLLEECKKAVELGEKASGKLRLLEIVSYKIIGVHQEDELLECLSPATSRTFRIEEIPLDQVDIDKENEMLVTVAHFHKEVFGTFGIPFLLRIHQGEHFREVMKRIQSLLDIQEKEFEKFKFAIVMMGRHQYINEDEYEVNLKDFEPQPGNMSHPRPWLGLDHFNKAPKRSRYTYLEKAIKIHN
UniProt O60701, sequence (O60701 whole entry, looked up): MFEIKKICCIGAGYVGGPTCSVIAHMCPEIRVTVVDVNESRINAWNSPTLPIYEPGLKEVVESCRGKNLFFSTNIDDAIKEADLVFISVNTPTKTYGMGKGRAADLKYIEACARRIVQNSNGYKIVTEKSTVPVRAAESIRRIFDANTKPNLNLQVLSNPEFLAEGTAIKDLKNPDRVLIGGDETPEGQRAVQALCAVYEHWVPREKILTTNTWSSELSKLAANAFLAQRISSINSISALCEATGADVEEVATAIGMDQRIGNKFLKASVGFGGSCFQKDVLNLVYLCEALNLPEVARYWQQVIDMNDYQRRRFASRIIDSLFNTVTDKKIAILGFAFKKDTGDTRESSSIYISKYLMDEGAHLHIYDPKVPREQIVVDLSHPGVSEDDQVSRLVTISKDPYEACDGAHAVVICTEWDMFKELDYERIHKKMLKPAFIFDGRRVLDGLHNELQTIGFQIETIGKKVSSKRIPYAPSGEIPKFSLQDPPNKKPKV
UniProt Q53S58, sequence (Q53S58 whole entry, looked up): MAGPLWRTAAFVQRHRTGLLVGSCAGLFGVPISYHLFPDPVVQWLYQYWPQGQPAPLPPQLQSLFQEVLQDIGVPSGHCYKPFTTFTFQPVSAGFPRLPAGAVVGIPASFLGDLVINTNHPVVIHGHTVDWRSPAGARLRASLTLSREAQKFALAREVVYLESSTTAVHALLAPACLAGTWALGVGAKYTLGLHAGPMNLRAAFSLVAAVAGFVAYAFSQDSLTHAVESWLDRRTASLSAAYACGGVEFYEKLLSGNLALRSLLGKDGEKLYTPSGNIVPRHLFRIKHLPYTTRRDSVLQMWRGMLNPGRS
UniProt P68366, sequence (P68366 whole entry, looked up): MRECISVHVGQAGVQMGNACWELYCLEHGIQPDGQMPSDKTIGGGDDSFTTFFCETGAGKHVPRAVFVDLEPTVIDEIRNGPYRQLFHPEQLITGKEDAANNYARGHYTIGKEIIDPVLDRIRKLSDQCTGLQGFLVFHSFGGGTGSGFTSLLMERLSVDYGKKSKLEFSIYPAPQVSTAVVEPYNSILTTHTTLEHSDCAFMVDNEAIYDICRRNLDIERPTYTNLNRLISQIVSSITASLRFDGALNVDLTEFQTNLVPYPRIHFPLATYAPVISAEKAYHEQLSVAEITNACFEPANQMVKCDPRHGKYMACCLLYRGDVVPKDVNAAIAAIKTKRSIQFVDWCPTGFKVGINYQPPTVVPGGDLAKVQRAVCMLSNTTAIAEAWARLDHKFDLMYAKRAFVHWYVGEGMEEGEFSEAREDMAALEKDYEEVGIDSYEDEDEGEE
UniProt Q9NV66, sequence (Q9NV66 whole entry, looked up): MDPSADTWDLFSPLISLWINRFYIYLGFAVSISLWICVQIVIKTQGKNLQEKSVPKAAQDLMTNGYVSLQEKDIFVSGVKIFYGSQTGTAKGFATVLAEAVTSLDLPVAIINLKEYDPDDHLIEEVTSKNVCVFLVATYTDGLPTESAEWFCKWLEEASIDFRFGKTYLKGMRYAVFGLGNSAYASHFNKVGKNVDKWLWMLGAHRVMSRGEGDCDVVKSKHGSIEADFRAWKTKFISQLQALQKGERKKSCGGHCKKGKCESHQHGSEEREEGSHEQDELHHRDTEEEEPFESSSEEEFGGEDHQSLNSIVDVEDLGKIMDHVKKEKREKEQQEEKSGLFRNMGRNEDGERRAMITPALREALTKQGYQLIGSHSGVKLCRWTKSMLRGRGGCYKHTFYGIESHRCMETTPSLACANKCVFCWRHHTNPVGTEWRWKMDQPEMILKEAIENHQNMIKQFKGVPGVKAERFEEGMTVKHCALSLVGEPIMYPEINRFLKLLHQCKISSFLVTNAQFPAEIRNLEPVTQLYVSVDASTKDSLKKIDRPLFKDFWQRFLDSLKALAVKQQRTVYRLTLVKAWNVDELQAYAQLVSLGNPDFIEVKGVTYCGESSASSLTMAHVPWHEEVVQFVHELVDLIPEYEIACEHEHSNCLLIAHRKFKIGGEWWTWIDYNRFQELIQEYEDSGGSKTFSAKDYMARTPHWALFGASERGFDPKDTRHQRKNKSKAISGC
UniProt Q9Y4E6, sequence (Q9Y4E6 whole entry, looked up): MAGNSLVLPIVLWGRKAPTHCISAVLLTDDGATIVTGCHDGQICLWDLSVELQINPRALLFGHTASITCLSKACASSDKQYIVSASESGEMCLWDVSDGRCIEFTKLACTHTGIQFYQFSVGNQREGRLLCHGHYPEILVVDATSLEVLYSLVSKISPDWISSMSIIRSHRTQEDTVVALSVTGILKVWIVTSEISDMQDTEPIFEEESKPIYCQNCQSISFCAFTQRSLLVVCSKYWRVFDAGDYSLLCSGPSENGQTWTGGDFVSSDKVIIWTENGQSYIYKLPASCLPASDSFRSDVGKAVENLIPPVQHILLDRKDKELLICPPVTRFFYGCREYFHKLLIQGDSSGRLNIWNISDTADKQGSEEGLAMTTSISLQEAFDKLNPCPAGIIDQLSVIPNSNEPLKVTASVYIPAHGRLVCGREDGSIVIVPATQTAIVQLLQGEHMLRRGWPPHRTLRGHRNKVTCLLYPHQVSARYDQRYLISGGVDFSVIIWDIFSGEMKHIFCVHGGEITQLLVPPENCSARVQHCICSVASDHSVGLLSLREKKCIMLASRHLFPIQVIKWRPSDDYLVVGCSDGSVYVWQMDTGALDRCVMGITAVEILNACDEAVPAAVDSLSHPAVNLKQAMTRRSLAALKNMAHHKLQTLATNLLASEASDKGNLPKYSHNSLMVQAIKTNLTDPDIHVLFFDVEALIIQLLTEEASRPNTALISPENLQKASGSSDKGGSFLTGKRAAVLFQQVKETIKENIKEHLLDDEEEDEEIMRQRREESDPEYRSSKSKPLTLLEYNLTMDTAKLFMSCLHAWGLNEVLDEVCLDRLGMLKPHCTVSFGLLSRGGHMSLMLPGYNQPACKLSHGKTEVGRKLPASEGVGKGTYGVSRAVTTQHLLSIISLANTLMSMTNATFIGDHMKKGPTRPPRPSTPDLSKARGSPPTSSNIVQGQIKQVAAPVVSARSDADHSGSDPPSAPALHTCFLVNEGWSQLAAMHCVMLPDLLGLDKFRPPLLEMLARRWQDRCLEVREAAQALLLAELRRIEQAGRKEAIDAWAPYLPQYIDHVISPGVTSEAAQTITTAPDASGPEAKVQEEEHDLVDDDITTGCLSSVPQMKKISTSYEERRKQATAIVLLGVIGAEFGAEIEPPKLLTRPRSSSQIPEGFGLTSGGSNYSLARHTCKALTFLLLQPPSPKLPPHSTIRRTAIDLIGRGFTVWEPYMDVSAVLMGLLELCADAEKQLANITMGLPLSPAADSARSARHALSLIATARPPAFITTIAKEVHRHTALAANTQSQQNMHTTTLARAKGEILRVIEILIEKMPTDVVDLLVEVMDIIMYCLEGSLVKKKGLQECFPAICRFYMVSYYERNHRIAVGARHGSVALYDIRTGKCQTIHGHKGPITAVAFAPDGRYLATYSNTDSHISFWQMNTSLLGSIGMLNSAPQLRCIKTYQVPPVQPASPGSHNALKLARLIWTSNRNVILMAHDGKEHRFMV
UniProt Q9NX61, sequence (Q9NX61 whole entry, looked up): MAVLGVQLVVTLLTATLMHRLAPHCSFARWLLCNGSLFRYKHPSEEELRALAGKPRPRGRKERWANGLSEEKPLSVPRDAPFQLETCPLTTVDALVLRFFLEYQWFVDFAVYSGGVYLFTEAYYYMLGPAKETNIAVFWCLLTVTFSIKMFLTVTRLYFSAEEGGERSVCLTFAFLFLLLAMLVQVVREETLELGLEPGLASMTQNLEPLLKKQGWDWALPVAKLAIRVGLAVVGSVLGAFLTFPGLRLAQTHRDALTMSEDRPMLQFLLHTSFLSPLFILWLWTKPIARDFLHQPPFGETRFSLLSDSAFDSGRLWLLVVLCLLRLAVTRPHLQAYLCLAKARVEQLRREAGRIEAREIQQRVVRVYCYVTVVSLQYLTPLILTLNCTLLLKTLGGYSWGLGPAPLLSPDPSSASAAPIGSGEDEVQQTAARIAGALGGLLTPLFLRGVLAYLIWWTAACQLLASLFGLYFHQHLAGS

log2 fold change, inactive:
TRAPPC2L (UniProt Q9UL33) -0.099
UGDH (UniProt O60701) 0
WDR7 (UniProt Q9Y4E6) -0.088
TOMM5 isoform 2 (UniProt Q8N4H5) 0.099
USP7 (UniProt Q93009) 0.046
TYW1 (UniProt Q9NV66) -0.007
UBR2 (UniProt Q8IWV8) -0.14
TMEM161A (UniProt Q9NX61) -0.098
XPNPEP1 isoform 3 (UniProt Q9NQW7) 0.025
XRCC6 (UniProt P12956) -0.049
TNPO2 (UniProt O14787) -0.124
TRMT10C (UniProt Q7L0Y3) 0.035
UHRF1BP1L (UniProt A0JNW5) -0.013
TUBA4A (UniProt P68366) 0.009
USP3 (UniProt Q9Y6I4) -0.014
WBP4 (UniProt O75554) -0.007
VTA1 (UniProt Q9NP79) 0.009
UBE3D (UniProt Q7Z6J8) -0.164
VPS16 (UniProt Q9H269) 0
TXNRD1 (UniProt Q16881) 0.006
TMEM177 (UniProt Q53S58) -0.042
WDCP (UniProt Q9H6R7) -0.035
TMEM223 (UniProt A0PJW6) -0.036
